Experimental data: PubChem BioAssay
The source made the active and inactive calls.

What was measured:
[1] = E. coli DRC41 culture turbidity changes, primary screen, E. coli filamentation inducer project, strain DRC41, OD650, 48 h (AID 1152);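 also: E. coli MC1000 strain DRC41 lacking acrAB efflux pump and sulA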; details: E. coli DRC41 (acrAB sulA), higher = more signal, called active from +8 up or from −8 down
[2] = small-molecule binders of probe aLefty1, primary screen, biochemical, small-molecule microarray, 635/667 nm fluorescence (AID 1153); details: higher = more signal;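 also: score merges spot fluorescence with signal-to-noise ratio from the scanned slide images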
[3] = PSAC antagonists in infected red cells, primary screen, cell-based, P. falciparum Indochina, OD700, 1 h (AID 1154); details: P. falciparum Indochina infected RBC osmotic lysis, higher = more signal, called active from +8 up or from −8 down
[4] = PSAC antagonists in infected red cells, primary screen, cell-based, P. falciparum Indochina, OD700, 2 h (AID 1155);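 also: lysis reports solute entry through the parasite surface anion channel PSAC; channel blockers reduce lysis of infected cells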; details: P. falciparum Indochina infected erythrocytes, osmotic lysis OD700; higher = more signal, called active from +8 up or from −8 down
[5] = osmotic lysis modulators in infected erythrocytes, primary screen, PSAC antagonist project, cell-based, P. falciparum Indochina, OD700, 3 h (AID 1156); details: higher = more signal, called active from +8 up or from −8 down
[6] = PSAC antagonists in infected red cells, primary screen, cell-based, P. falciparum Indochina, OD700, 18 h (AID 1157); details: P. falciparum Indochina infected erythrocytes, osmotic lysis OD700, 18 h; higher = more signal, called active from +8 up or from −8 down
[7] = modulators of S6 phosphorylation in cells, primary screen, cell-based, A549, cytoblot, luminescence, serum-stimulated (AID 1158); details: A549 phospho-S6 cytoblot, 5 h, higher = more signal;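 also: serum-stimulated A549 lung adenocarcinoma cells; signal is phosphorylated S6 detected by cytoblot immunostaining with HRP secondary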
[8] = target: NADPH oxidase 2 (Homo sapiens) (UniProt P04839); assay: NOX2-dependent H2O2 signal modulators, primary screen, NOX inhibitor project, cell-based, HEK293-NOX2, PMA-stimulated, Amplex Red fluorescence (AID 1159); details: 45 min, higher = more signal, called active from +8 up or from −8 down; also: test concentration not given here
NADPH oxidase 2 (Homo sapiens), sequence (P04839 whole entry, looked up): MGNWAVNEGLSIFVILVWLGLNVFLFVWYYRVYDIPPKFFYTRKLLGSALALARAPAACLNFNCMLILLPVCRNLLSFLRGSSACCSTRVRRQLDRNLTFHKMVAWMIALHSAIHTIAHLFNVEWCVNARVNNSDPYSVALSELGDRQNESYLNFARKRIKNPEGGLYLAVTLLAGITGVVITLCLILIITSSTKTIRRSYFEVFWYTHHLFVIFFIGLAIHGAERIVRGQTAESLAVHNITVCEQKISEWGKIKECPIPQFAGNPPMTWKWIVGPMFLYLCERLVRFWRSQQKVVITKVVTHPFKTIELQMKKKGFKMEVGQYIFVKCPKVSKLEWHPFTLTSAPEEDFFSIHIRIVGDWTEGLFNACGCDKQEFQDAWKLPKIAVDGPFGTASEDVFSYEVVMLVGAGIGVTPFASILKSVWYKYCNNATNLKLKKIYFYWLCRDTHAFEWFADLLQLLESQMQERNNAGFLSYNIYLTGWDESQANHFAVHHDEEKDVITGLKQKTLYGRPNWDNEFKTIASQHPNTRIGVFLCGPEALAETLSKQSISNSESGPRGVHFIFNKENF

[9] = target: NADPH oxidase 4 (Homo sapiens) (UniProt Q9NPH5); assay: NOX4-dependent H2O2 signal modulators, primary screen, NOX inhibitor project, cell-based, HEK293-NOX4, tetracycline-induced, Amplex Red fluorescence (AID 1160); details: 45 min, higher = more signal, called active from +8 up or from −8 down
NADPH oxidase 4 (Homo sapiens), sequence (Q9NPH5 whole entry, looked up): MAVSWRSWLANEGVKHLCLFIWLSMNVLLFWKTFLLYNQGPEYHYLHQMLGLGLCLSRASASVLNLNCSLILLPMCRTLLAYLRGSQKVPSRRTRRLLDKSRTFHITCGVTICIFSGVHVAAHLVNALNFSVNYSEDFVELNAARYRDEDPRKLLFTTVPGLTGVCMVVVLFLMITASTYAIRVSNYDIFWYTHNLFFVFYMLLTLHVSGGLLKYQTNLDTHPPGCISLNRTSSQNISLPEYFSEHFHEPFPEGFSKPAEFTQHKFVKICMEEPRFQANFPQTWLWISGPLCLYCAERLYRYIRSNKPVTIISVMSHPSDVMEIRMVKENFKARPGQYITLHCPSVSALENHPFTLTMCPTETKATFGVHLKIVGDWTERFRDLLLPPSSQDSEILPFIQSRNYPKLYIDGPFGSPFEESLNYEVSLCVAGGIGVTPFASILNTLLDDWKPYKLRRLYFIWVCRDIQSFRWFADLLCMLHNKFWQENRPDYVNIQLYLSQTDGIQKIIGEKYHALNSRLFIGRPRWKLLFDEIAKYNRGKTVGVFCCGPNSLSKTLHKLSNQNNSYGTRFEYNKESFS

[10] = target: NADPH oxidase 5 (Homo sapiens) (UniProt Q96PH1); assay: NOX5-dependent H2O2 signal modulators, primary screen, NOX inhibitor project, cell-based, HEK293-NOX5, Amplex Red fluorescence (AID 1161); details: HEK293-NOX5, ionomycin, 45 min, higher = more signal
NADPH oxidase 5 (Homo sapiens), sequence (Q96PH1 whole entry, looked up): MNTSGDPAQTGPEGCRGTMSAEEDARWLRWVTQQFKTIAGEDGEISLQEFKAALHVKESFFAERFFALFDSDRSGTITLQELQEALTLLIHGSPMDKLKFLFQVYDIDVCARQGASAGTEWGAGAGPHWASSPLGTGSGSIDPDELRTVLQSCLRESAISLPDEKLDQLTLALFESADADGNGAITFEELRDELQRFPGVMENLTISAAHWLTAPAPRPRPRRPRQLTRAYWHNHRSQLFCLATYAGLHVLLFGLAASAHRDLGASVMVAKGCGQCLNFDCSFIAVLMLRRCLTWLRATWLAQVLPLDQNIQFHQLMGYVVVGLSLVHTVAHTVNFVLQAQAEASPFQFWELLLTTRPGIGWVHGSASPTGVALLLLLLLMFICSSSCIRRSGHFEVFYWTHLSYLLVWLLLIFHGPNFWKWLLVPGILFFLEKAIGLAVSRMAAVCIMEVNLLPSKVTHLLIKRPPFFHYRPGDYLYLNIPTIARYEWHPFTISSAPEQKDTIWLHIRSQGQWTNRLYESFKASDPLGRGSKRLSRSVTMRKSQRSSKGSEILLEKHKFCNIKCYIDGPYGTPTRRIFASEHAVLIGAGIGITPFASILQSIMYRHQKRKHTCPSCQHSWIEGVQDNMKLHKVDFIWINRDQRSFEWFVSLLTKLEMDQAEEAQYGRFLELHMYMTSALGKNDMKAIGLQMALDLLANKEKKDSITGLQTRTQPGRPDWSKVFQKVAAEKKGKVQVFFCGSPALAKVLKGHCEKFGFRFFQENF

SMILES	z-score [1]	composite z-score [2]	z-score [3]	z-score [4]	z-score [5]	z-score [6]	z-score [7]	z-score [8]	z-score [9]	z-score [10]
O=C(NC1CC1)[C@@H]1c2ccccc2C(=O)N(Cc2ccc(OC(F)(F)F)cc2)[C@H]1c1ccc(CO)cc1	0.93 (inactive)	0.118	1.49 (inactive)	-0.538 (inactive)	2.44 (inactive)	-1.2 (inactive)	0.358	0.0746 (inactive)	-0.866 (inactive)	-0.523
O=C1O[C@@H](c2ccccc2)[C@@H](c2ccccc2)N2[C@@H](c3ccc(OCCO)cc3)[C@]3(C(=O)Nc4ccc(C#CCCO)cc43)[C@@H](C(=O)O)[C@H]12	0.624 (inactive)	1.31	1.93 (inactive)	-0.0017 (inactive)	0.88 (inactive)	-0.097 (inactive)	-0.197	2.08 (inactive)	0.716 (inactive)	1.1
NC(=O)N1C(=O)C2C(C1=O)C1C=C(CCCO)C2C(c2ccc(CN3CCCC3)cc2)N1Cc1cc2c(cc1Br)OCO2 (stereo not given)	-0.272 (inactive)	-0.276	1.69 (inactive)	0.446 (inactive)	0.604 (inactive)	0.211 (inactive)	0.106	-1.07 (inactive)	0.731 (inactive)	0.46
CN(C)CCCNC(=O)[C@@]1(C)c2ccccc2C(=O)N(Cc2ccc(OC(F)(F)F)cc2)[C@H]1c1ccc(CO)cc1	-0.796 (inactive)	-0.104	1.53 (inactive)	-0.103 (inactive)	2.79 (inactive)	0.328 (inactive)	0.235	-0.607 (inactive)	-0.303 (inactive)	-1.63
C=C(C)[C@@H]1CC=C(C(O)C2C=CC3C(=O)N(c4ccccc4)C(=O)C3N2Nc2ccc([N+](=O)[O-])cc2)CC1 (stereo not given in full)	-1.58 (inactive)	0.37	5.76 (inactive)	1.9 (inactive)	1.34 (inactive)	1.79 (inactive)	-0.456	-0.962 (inactive)	-2.07 (inactive)	-2.96
COC(=O)[C@@]1(Cc2ccc(OC)cc2)[C@H]2c3cc(C(=O)N4CCCC4)n(Cc4ccc(C(F)(F)F)nc4)c3C[C@H]2CN1C(=O)c1ccccc1	-2.07 (inactive)	-0.0647	6.38 (inactive)	4.52 (inactive)	0.746 (inactive)	3.37 (inactive)	-0.249	0.101 (inactive)	0.564 (inactive)	0.63
COC(=O)[C@@]1(Cc2ccc(OC)cc2)[C@H]2c3cc(C(=O)N(C)C)[nH]c3C[C@H]2CN1C(=O)c1ccccc1	-0.439 (inactive)	-0.0969	5.74 (inactive)	0.806 (inactive)	0.395 (inactive)	0.764 (inactive)	-0.38	0.371 (inactive)	0.602 (inactive)	-1.58
COC(=O)[C@@]1(Cc2ccc(OC)cc2)[C@H]2c3cc(C(=O)N4CCCC4)n(Cc4ccc(Cl)c(C(F)(F)F)c4)c3C[C@H]2CN1C(=O)c1ccccc1	-0.557 (inactive)	1.19	1.24 (inactive)	-0.382 (inactive)	-0.397 (inactive)	-1.17 (inactive)	2.85	0.449 (inactive)	1.28 (inactive)	-4.74
O=C1O[C@@H](c2ccccc2)[C@@H](c2ccccc2)N2[C@@H](c3ccccc3OCCO)[C@]3(C(=O)Nc4ccc(C#CCCO)cc43)[C@@H](C(=O)NC[C@H](O)c3ccccc3)[C@H]12	0.54 (inactive)	1.63	1.54 (inactive)	0.913 (inactive)	-1.33 (inactive)	1.28 (inactive)	-0.471	1.59 (inactive)	0.462 (inactive)	0.689
C=CCC(OC(C)=O)[C@@H]1[C@@H](N(Cc2cc3ccccc3o2)C(=O)Cc2ccc(OC)cc2)c2cc(OCCCO)ccc2N1C(=O)c1ccc2ccccc2n1 (stereo not given in full)	0.697 (inactive)	0.231	2.75 (inactive)	0.567 (inactive)	0.867 (inactive)	0.186 (inactive)	0.856	0.226 (inactive)	-1.14 (inactive)	1.52
CCCc1cc2c(n1CCc1ccc(Cl)cc1)C(C)C1CN(C(=O)c3ccccc3)C(C)(C(=O)OC)C21 (stereo not given)	-2.41 (inactive)	0.268	2.24 (inactive)	0.322 (inactive)	2.8 (inactive)	0.347 (inactive)	0.0928	-2.06 (inactive)	-7.6 (inactive)	-5.16
O=C1[C@H]2C=C(I)[C@H](C[C@@H]2c2ccccc2)[C@@]12CO2	-1.76 (inactive)	-0.15	0.613 (inactive)	0.0069 (inactive)	0.402 (inactive)	-0.0396 (inactive)	-0.164	-0.66 (inactive)	0.265 (inactive)	-0.666
COC(=O)c1cccc([C@H]2OC(=CC(=O)OC(C)C)C[C@@H](c3cccc(C(=O)OC)c3)O2)c1	-0.576 (inactive)	0.635	18.5 (active)	3.17 (inactive)	0.487 (inactive)	0.683 (inactive)	0.0055	-0.679 (inactive)	-1.6 (inactive)	-2.04
